# According to PubChem BioAssay AID463215 (Sanford-Burnham Center for Chemical Genomics, 2010):
# Screen size: about 4,600 compounds; about 2,900 (63%) were called active.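 The calls were made as follows: active = inhibition of yeast growth at or above a set limit in either of two replicates at 10 µM; inactive = the rest.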 So high a share suggests a set chosen from earlier hits. A selection follows.
# Experiment: growth inhibitors of wild-type TIM10 yeast, confirmation, counter-screen for tim10-1 synthetic lethality project, single concentration, luminescence, S. cerevisiae (AID 463215);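 also: isogenic wild-type TIM10 control yeast grown in succinate dextrose medium; this counterscreen used the strain with wild-type TIM10; 0% = yeast with DMSO and 100% = medium wells lacking yeast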
# Conditions: S. cerevisiae tim10 strain growth, BacTiter-Glo luminescence, 24 h; at 10 µM; hits give high values
row,Compound,inhibition
1,CN(C)CCN(C(=O)C1=COCCO1)c1nc2ccc(Cl)cc2s1,69.3% (active)
2,COc1ccc(Nc2cc(C)nc(-n3nc(C)cc3C)n2)cc1,34.1% (active)
3,CC1CCCCC1NC(=O)/C(C#N)=C/C=C/c1ccccc1[N+](=O)[O-] (stereo not given),41.3% (active)
4,Cc1cc(C)n(-c2nc(SCC(=O)N3CCCC3)c3c4c(sc3n2)CCCC4)n1,23.4% (inactive)
5,Nc1cc(OC(=O)c2ccccc2Br)nn1S(=O)(=O)c1ccccc1,48% (active)
6,COc1ccccc1-c1n[nH]c2c1[C@H](C)CC[C@H]2C(C)C,50.2% (active)
7,CC(C)(CCl)C(=O)Nc1ccc(Sc2ccc(F)cc2)cc1,41% (active)
8,O=C(NCCN1C(=O)S/C(=C\c2cccnc2)C1=O)c1cccc(OC(F)F)c1,-9.15% (inactive)
9,Cc1ccc(-c2nn(C(C)(C)C)c3ncnc(N)c23)cc1,54.8% (active)
10,O=C(CC(O)(C(F)(F)F)C(F)(F)F)Nc1ccc(Cl)c(Cl)c1,92.4% (active)
11,c1ccc(-c2nc(NCc3ccco3)c3ccccc3n2)cc1,34% (active)
12,CCn1c(/C=C/c2ccc([N+](=O)[O-])o2)nc2ccccc2c1=O,80.8% (active)
13,N#C/C(=C\c1cccnc1)C(=O)Nc1ccc(SC(F)F)cc1,42.2% (active)
14,Cc1ccccc1OCC(=O)Nc1ccc(N2CCN(C(=O)C(C)C)CC2)c(Cl)c1,62.8% (active)
15,Cc1nc(-c2ccc(NC(=O)c3cccs3)cc2)cs1,-32.7% (inactive)
16,CC1CCC2CCCCC2N1C(=O)c1cc([N+](=O)[O-])cc([N+](=O)[O-])c1 (stereo not given),33% (active)
17,O=C(O)c1ccc(N/N=C/c2cn(-c3ccccc3)nc2-c2cccs2)cc1,64.8% (active)
18,Cc1ccc(Nc2nc(Cl)c(C=O)s2)cc1,10.7% (inactive)
19,CCCc1[nH]nc2c1C(c1ccc(Br)s1)C(C#N)=C(N)O2 (stereo not given),73.4% (active)
20,CN1C(=O)/C(=N/OC(=O)c2ccccc2Br)c2ccccc21,61.5% (active)
21,Cc1cccc(NC(=S)NCc2ccc3[nH]c4c(c3c2)CCCC4)c1,34.5% (active)
22,CC(=O)N1C(C)c2ccccc2C(C)(C)CC12CCCCC2 (stereo not given),-16% (inactive)
23,CCSC1=C(C#N)C(=O)n2c1cc1c2CCCC1,56.2% (active)
24,COc1ccc(Cn2c(-c3ccc(Cl)cc3)c[n+]3ccccc23)cc1,34.7% (active)
25,FC(F)(F)c1cccc(NC(=S)Nc2cccc(Cl)c2)c1,26.8% (inactive)

row,Compound,inhibition
1,Cc1ccc(-c2ccnc3nc(Sc4ncc(C(F)(F)F)cc4Cl)nn23)cc1,29.6% (inactive)
2,CCCCNC(=S)N/N=C1\CCCCc2ccccc21,34.3% (active)
3,CC(C)CC(=O)NC(=S)Nc1ccc(F)cc1F,15.1% (inactive)
4,O=C(Oc1ccc([N+](=O)[O-])cc1)c1ccc2ccccc2n1,33.2% (active)
5,CSC(=S)N/N=C/c1c[nH]c2ccccc12,20.1% (inactive)
6,Cc1cc(C)c(S(=O)(=O)c2ccccc2)c(OC(=O)c2c(F)cccc2Cl)n1,-5.1% (inactive)
7,COc1ccc(C(=O)Nc2ccccc2C(=O)N/N=C/c2ccc(O)c(OC)c2)cc1,93.3% (active)
8,Cc1ccc(-c2ccc(/C=C(\C#N)C(N)=S)o2)c([N+](=O)[O-])c1,54.1% (active)
9,COc1ccc(CN(C(=O)CSc2nnc(-c3ccc(OC)c(OC)c3)o2)c2ccc(F)cc2)cc1,19% (inactive)
10,Cc1cc(N)n2nc(-c3ccc(C(C)(C)C)cc3)cc2n1,9.25% (inactive)
11,COc1cc(Br)cc(/C=N/c2ncn[nH]2)c1O,35% (active)
12,O=c1[nH]cnc2c1c(-c1ccccc1)cn2-c1ccc(F)cc1,-25.6% (inactive)
13,O=S(=O)(ON(c1ccccc1)S(=O)(=O)c1ccccc1)c1ccccc1,-4.35% (inactive)
14,O=C1NC(Nc2nc3ccccc3s2)(C(F)(F)F)C(=O)N1C1CCCCC1 (stereo not given),52.6% (active)
15,Cc1cc(N=Nc2ccc3ccccc3c2)ccc1O,88.4% (active)
16,COc1ccc(Oc2cn[nH]c2-c2ccc(OC)cc2O)cc1,31% (active)
17,COC(C/C=C/C(=O)[C@@H](C)OCc1ccccc1)OC,39.4% (active)
18,CSCCC(NS(=O)(=O)/C=C/c1ccccc1)C(=O)N1CCC(C)CC1 (stereo not given),2.25% (inactive)
19,COc1ccc(C(=O)O/N=C(\N)Cc2ccc(Cl)cc2Cl)cc1OC,86.7% (active)
20,Nc1ccccc1SC(C[N+](=O)[O-])c1ccccc1 (stereo not given),53.5% (active)
21,COc1ccc2[nH]cc(/C=C(/C#N)S(=O)(=O)c3ccccc3)c2c1,38% (active)
22,Cc1csc(NC(=S)Nc2cccc(Cl)c2)n1,9.5% (inactive)
23,Cc1cc(C)nc(S/C=C/C(=O)c2ccccc2)n1,60.8% (active)
24,CC(C)(C)C(=O)c1cnc(Nc2ccccc2)s1,21.1% (inactive)
25,O=C1c2ccccc2C(=O)c2c1cccc2N1CCN(Cc2ccccc2)CC1,34.2% (active)

row,Compound,inhibition
1,N/C(=N\OC(=O)Nc1ccc(Cl)c(Cl)c1)c1ncc(C(F)(F)F)cc1Cl,72.8% (active)
2,COc1cc(/C=N/NC(=O)c2ccccc2)ccc1OS(=O)(=O)c1ccccc1,17.2% (inactive)
3,Cc1ccccc1NCC(=O)N/N=C\c1ccc([N+](=O)[O-])s1,37.2% (active)
4,COCCNC(=O)/C(C#N)=C/c1cccc(OCc2ccccc2)c1,69.5% (active)
5,COc1ccc(C(=O)Nc2ccc(-n3nncc3C(C)(C)C)cc2)cc1,21.1% (inactive)
6,C[C@@H]1C(c2ccc(F)cc2)=NN(c2ccc(Br)cc2)[C@H]1C(=O)N1CCOC1=O,52.1% (active)
7,Cn1c(-c2sccc2OCc2cccc(C(F)(F)F)c2)n[nH]c1=S,34.8% (active)
8,Oc1ccccc1C1=NN(c2ccccc2)C(c2ccccc2)C1 (stereo not given),70.5% (active)
9,O=C(N/N=C/c1c[nH]c2ccccc12)c1cc2ccccc2o1,22.9% (inactive)
10,C/C(=N/NC(=S)Nc1ccccc1)c1ccc2c(c1)OCO2,38.8% (active)
11,O=C(O)CCCC(=O)Nc1ccccc1-n1ccnc1,-10.4% (inactive)
12,O=C(Nc1ccc(Cl)c(Cl)c1)N1CC=C(c2ccccc2)CC1,33.3% (active)
13,O=C(/C=C/c1ccc(Cl)c([N+](=O)[O-])c1)c1cccnc1,81.2% (active)
14,O=C(Oc1ccc(F)cc1)N1CCOCC1,-0.9% (inactive)
15,CCCCC1(C(=O)OCC)NC(c2ccc(O)cc2)C2C(=O)N(c3ccccc3)C(=O)C21 (stereo not given),7% (inactive)
16,O=C(Nc1cccc(Cl)c1)OCc1ccccn1,41.4% (active)
17,c1ccc(-c2nccc(-c3ccc(-n4cnc5ccccc54)cc3)n2)nc1,-3.75% (inactive)
18,CC(=NCc1ccc2c(c1)OCO2)C1=C(O)c2ccccc2C1=O,66.2% (active)
19,Cc1[nH]n(C(N)=S)c(=O)c1N=Nc1ccc(Cl)cc1Cl,51.7% (active)
20,Fc1ccc(/C=N/n2c(COc3ccccc3)n[nH]c2=S)cc1,37% (active)
21,O=[N+]([O-])c1ccc2c(c1)Nc1nc3ccccc3nc1N2,83.8% (active)
22,O=C(NNc1c2ccccc2nc2ccccc12)c1cc2ccccc2cc1O,-21.2% (inactive)
23,COc1ccc(S(=O)(=O)N2CCN(C(C)C(=O)Nc3ccc(C(C)C)cc3)CC2)cc1 (stereo not given),38.8% (active)
24,CC(=NCc1ccco1)c1c(C(F)(F)F)[nH]n(-c2nc3ccccc3s2)c1=O,57.4% (active)
25,COc1ccc(CNC(=O)/C(C#N)=C/c2cccc(OC)c2OC)cc1,80.8% (active)

row,Compound,inhibition
1,COc1cccc(OCc2cc(C(=O)N3CCN(C(=O)c4ccco4)CC3)no2)c1,8.3% (inactive)
2,COc1cccc(CNc2nc(C(F)(F)F)nc3ccccc23)c1,27.1% (inactive)
3,O=C(/C=C/c1cccs1)c1cc(Cl)ccc1OC(=O)N1CCOCC1,40.2% (active)
4,O=C(CN1CCN(S(=O)(=O)c2ccc3ccccc3c2)CC1)NC(=O)NC1CCCCC1,23.4% (inactive)
5,COc1ccc(CS(=O)/C(Cl)=C(/Cl)C(=O)Nc2ccc(OC)nc2)cc1 (stereo not given),78.3% (active)
6,O=c1oc(-c2ccccc2NS(=O)(=O)c2ccc(Cl)cc2)nc2ccccc12,41.5% (active)
7,CCN(CC)c1ccc(/C=N/NC(=O)c2cnccn2)c(O)c1,41.4% (active)
8,O=C(Nc1ccc2c(c1)CCC2)c1ccc(Br)s1,44% (active)
9,Cc1cccc(/C(N)=N/OC(=O)c2ccccc2Cl)c1,77.7% (active)
10,COc1ccc2c(c1)cc1n2CCN=C1NN,51.4% (active)
11,CCOC(=O)C(=Cc1ccccc1OC)C(=O)OCC,27.6% (inactive)
12,C=C(C)COc1ccc(-c2n[nH]c(C)c2-c2ccccc2)c(O)c1,40.1% (active)
13,COc1ccc(Nc2nc(N)nc(CSC(=S)N3CCC(C)CC3)n2)cc1,-1% (inactive)
14,C=CCNC(=S)NNC(=O)COc1c(Cl)cc(Cl)cc1Cl,2.85% (inactive)
15,Cc1ccc(-c2noc(CSc3nnc(-c4ccncc4)n3-c3ccc(F)cc3)n2)cc1,30.2% (active)
16,O=C(Nc1ccc(Br)cn1)c1ccc([N+](=O)[O-])o1,46.5% (active)
17,Cc1ccc2nc(-c3ccc(Br)cc3)cn2c1,38.8% (active)
18,Cc1oc2c(c1C(=O)N1CCOCC1)C(=O)c1ccccc1C2=O,22.8% (inactive)
19,CCc1ccc2c(c1)C1(NN=C(c3ccccc3)S1)C(=O)N2 (stereo not given),43.3% (active)
20,CC(C)c1ccc(NC(=S)NC2CC3C=CC2C3)cc1 (stereo not given),35.2% (active)
21,Cc1cccc(N=Nc2c(O)[nH]c3ccc(F)cc23)c1,40.8% (active)
22,N/C(Cc1ccc([N+](=O)[O-])cc1)=N\OC(=O)C1CCCCC1,49.2% (active)
23,Nc1cccc(-c2cc(-c3ccccc3)nc(-c3cccc(N)c3)n2)c1,36.6% (active)
24,O=[N+]([O-])c1cccc(Nc2c3ccccc3nc3ccccc23)c1,21.6% (inactive)
25,O=C(Nc1ccc2oc(-c3ccccc3F)nc2c1)c1ccco1,62.4% (active)
